The entries come from a sample that favours hits as a whole.
TTR transcr act – TTR transcription activators in neuroblastoma reporter cells, primary screen, cell-based, luminescence, SH-SY5Y, TTR promoter Gaussia luciferase | 100% = recombinant luciferase protein wells | activation, % at 16.7 µM | 92,000 tested, 1.3% active | AID 1117267, 2014;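 active = activation above the mean of all tested compounds plus 3 SD, cut at about 9.5% in these data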;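 note: cells exposed to compounds for one day before reading; 0% = median of all test compound wells on the plate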
HuH7 TTR inh – TTR promoter reporter inhibitors in hepatoma cells, counter-screen for TTR transcription activator project, cell-based, luminescence, HuH7 hepatoma; inhibition, % at 16.7 µM; 1,100 tested, 4% active; HuH7 TTR promoter-Gaussia luciferase reporter; shares compounds with TTR transcr act;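 active = average inhibition above the solvent-only control wells' mean plus 3 SD, cut at about 15% in these data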;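 note: 0% = cells with DMSO only and 100% = cells with inhibitor control FD; inhibitors lower well luminescence so higher value means more inhibition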
TTR up confirm – TTR transcription activators, retest, confirmation, cell-based, luminescence, SH-SY5Y, triplicate. shares compounds with TTR transcr act. SHSY5Y TTR promoter Gaussia luciferase; 100% = purified Lucia enzyme wells, no cells. activation, % at 16.7 µM. 1,100 tested, under 10 active;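 active = mean activation above a set limit taken from the earlier primary screen, cut at about 11% in these data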;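 note: 0% = DMSO-treated cells and 100% = recombinant Lucia luciferase without cells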
Starred values were filed as active, the others as inactive.

SMILES | TTR transcr act | others
Cc1ccc(NC(=O)CSc2nc(N)cc(=O)[nH]2)cc1S(=O)(=O)N1CCCCCC1 | 0.9
CN(C)c1ccc(C(=O)OCC(=O)N2CCCCCC2)cc1 | -2.2
C=C(Cl)COc1cc(C)cc2oc(=O)cc(CC)c12 | -2.8
COC(=O)[C@]12C[C@H](CC(=O)NCc3cccc(C(F)(F)F)c3)C(=O)N(Cc3ccco3)C1=C[C@H](C(C)C)O[C@@H]2C1CC1 | 0.4
O=C1CC(c2ccc(Cl)cc2)SC(N(c2ccccc2)c2ccccc2)=N1 (stereo not given) | -2.4
CC(C)CC(c1nnnn1C1CCCCC1)N1CCN(c2ncccn2)CC1 (stereo not given) | -1.4
COc1ccc(CCNC(=O)Cn2nnc(-c3ccccc3F)n2)cc1OC | -1.1
COc1cc2c(=O)n(CC3CCCO3)c(=O)n(CC(=O)Nc3cccc(Cl)c3)c2cc1OC (stereo not given) | 10.4* | HuH7 TTR inh=-27.5;TTR up confirm=-0.4
CCN1C(=O)[C@H]2[C@H]3CN=C(SCc4ccc(C#N)cc4)N3[C@@](C)(C(=O)OC)[C@H]2C1=O | -1.1
Fc1cccc(/C=N/n2c(C3CCCCC3)n[nH]c2=S)c1 | 1.3
CCCCNc1nc2sc3c(c2c(=O)n1-c1cccc(Cl)c1)CCN(C)C3 | 101.8* | HuH7 TTR inh=-9.1;TTR up confirm=0.6
Cc1cccc(-c2noc(-c3ccoc3C)n2)c1 | 3.4
O=C(Nc1ccc(N2C(=O)[C@@H]3[C@H](C2=O)[C@@H]2C=C[C@H]3C2)c(Cl)c1)c1ccccn1 | -1.5
CCSc1nc2ccccc2n1CC(N)=O | -0.2
CCOC(=O)C1(CC2CC2)CCN(C(=O)c2cc(C)nc3ccc(CC)cc23)CC1 | -1.1
CCOc1ccccc1NC(=O)C1CCCN1S(=O)(=O)c1ccc2c(c1)C(C)(C)C(=O)N2C (stereo not given) | 11.8* | HuH7 TTR inh=-15.3;TTR up confirm=0.4
NNC(=O)c1cc2cc3ccccc3nc2s1 | -0.1
COC(=O)[C@]12C[C@H](CC(=O)NCc3cccc4ccccc34)C(=O)N(CCC3=CCCCC3)C1=C[C@H](C1CCCC1)O[C@@H]2C | 1.8
CN(Cc1ccccc1)C(=O)OCc1cn(Cc2ccccc2Cl)nn1 | -1.5
COc1ccc(N2C(=O)CC(N3CCN(C(=O)c4ccco4)CC3)C2=O)cc1 (stereo not given) | -1.2
CC(=O)c1cnc2nc(C)nn2c1C | 1.1
Cc1cc(C)n(CCOc2ccc(Br)cc2)n1 | 10.1* | HuH7 TTR inh=-18.4;TTR up confirm=0.4
CCC(c1nc2ccccc2[nH]1)N(C(=O)Cc1cc(OC)cc(OC)c1)c1ccc(N2CCOCC2)cc1 (stereo not given) | 2.0
COc1ccccc1CNC(=O)N1CCN(S(=O)(=O)c2ccccc2)CC1 | -1.0
CCOC(=O)c1cc2cc(F)ccc2nc1C | 23.4* | HuH7 TTR inh=-3.5;TTR up confirm=-0.8
SMILES | TTR transcr act | others
COC(=O)C1=C(C)N=C2SCCC(=O)N2C1c1ccc(C(=O)OC)cc1 (stereo not given) | 16.0* | HuH7 TTR inh=-6.8;TTR up confirm=2.0
Cc1cccc(NC(=S)N2CCN(c3ccc(F)cc3)CC2)c1 | 10.6* | HuH7 TTR inh=-1.1;TTR up confirm=-0.4
O=S(=O)(c1cccnc1)N1CCCC(Nc2ccc(F)c(F)c2)C1 (stereo not given) | 2.5
CSC1=NCCN1C(=O)Cc1ccc(F)cc1 | 10.1* | HuH7 TTR inh=-1.9;TTR up confirm=-0.8
CC(C)NC(=O)C1C(c2ccccc2)=Nc2ccccc2N1C(=O)c1cc(Cl)cc(Cl)c1 (stereo not given) | 0.5
NC1=NC(=O)C(CC(=O)NCc2ccccc2)S1 (stereo not given) | 5.6
CCN1CCN(c2cc(N3CCc4ccccc4C3)c(F)cc2[N+](=O)[O-])CC1 | -1.5
CC(C)(C)S(=O)N1Cc2cc(C(=O)N3CCc4ccccc4C3)nc(-c3cccc(-c4cccnc4)c3)c2[C@@H]1CCO (stereo not given in full) | 2.6
CCCNC(=O)C1(C)CCCN(Cc2ccc3ccccc3c2)C1 (stereo not given) | -0.7
COc1ccc(/C=C(\C#N)C(=O)OCC(=O)NC(C)c2ccccc2)cc1 (stereo not given) | 17.5* | HuH7 TTR inh=-11.7;TTR up confirm=0.3
CSc1nc2sc3c(c2c(=O)n1CC(C)C)CC(C)(C)OC3 | -0.4
Cn1cc(S(=O)(=O)N2CCCC2)cc1C(=O)Nc1cccc(C(F)(F)F)c1 | -2.4
COc1ccc(S(=O)(=O)N2CCOCC2)cc1C(=O)Nc1cccc(C(=O)NC2CC2)c1 | 13.2* | HuH7 TTR inh=-8.0;TTR up confirm=1.6
COc1ccccc1NC(=O)OCCN1CCCC12CCC(c1ccccc1)CC2 (stereo not given) | -2.1
COc1ccc(Cc2c(O)nc(SCC(=O)NC34CC5CC(CC(C5)C3)C4)[nH]c2=O)cc1 | 0.5
O=C(CCS(=O)(=O)c1ccc(Cl)cc1)N1CCN(c2ccc(F)cc2)CC1 | 0.9
COc1ccc(CCN=C(N)NS(=O)(=O)c2cccs2)cc1OC | 3.6
COc1ccc(Cl)cc1C(=O)NC(=S)Nc1cc(-c2nc3ccccc3[nH]2)ccc1C | -0.4
Cc1ccccc1CN1CCCCC(NC(=O)C2CCCCC2)C1=O (stereo not given) | -0.5
O=C(CCC1CCN(C(=O)c2cc(C(F)(F)F)ccc2Cl)CC1)NC1CC1 | 17.2* | HuH7 TTR inh=-16.8;TTR up confirm=-0.3
Cc1cc(=O)[nH]c(SCC(=O)Nc2ccc(S(=O)(=O)N3CCCCC3)cc2)n1 | 12.9* | HuH7 TTR inh=-1.7;TTR up confirm=0.1
Cc1cc2nc(-c3ccc(F)cc3)c(Cc3ccccc3)n2c(C)c1Br | 0.0
Cc1ccc(N(CC(=O)NCc2ccc(F)cc2)C(=O)c2csnn2)cc1C | 11.1* | HuH7 TTR inh=-16.5;TTR up confirm=-0.5
O=C1NC[C@H](CCCCN2C[C@H](Cc3ccc(O)cc3)N(CC3CCCCC3)C(=O)C2=O)N(Cc2ccccc2)C1=O | 0.2
C=CCN1C(=O)c2ccc(C(=O)N3CCN(S(=O)(=O)c4ccccc4Br)CC3)cc2C1=O | -1.0
SMILES | TTR transcr act | others
O=C(COC(=O)c1ccccn1)NCCc1ccc(Cl)cc1 | 10.5* | HuH7 TTR inh=-8.4;TTR up confirm=0.3
CC(=O)c1ccc(NC(=O)NNS(=O)(=O)c2ccc(F)cc2)cc1 | -1.5
Cc1c(Br)c(C(=O)NNC(=O)c2ccc(C(C)(C)C)cc2)nn1C | -0.8
COCCCNCCCCOc1ccccc1-c1ccccc1 | 1.3
CCOc1ccc(CCNC(=O)COC(=O)c2c(C)nn(-c3ccccc3)c2C)cc1OCC | -0.4
O=c1[nH][nH]c2c1[C@H](c1ccc(F)cc1)O[C@H](CCC(F)(F)F)C2 | -0.1
COc1ccc(C2Nc3ccccc3C(=O)N2Cc2ccco2)cc1COc1c(C)cc(NC(C)=O)cc1C (stereo not given) | -3.3
CCOC(=O)N1CCN(CC(=O)Nc2sc(CC)cc2C(=O)c2ccc(OC)cc2)CC1 | -2.5
COc1ccc(CCN=C(N)NS(=O)(=O)c2ccc(C)c(C)c2)cc1OC | 0.7
CCCCCCCCN1C(=O)[C@@H](CC(=O)NCCc2ccccc2OC)C[C@@]2(C(=O)OC)C1=C[C@H](C(C)C)O[C@@H]2C1CC1 | -0.4
Cc1c(C(=O)N2CCN(S(=O)(=O)c3ccccc3)CC2)oc2ccc(Br)cc12 | 31.2* | HuH7 TTR inh=-18.6;TTR up confirm=-0.1
COc1ccc2cc(-c3[nH]ncc3CN3CCCN(c4ccccc4)CC3)ccc2c1 | -1.4
Cc1ccc(Cc2c(-c3cccc(Cl)c3)nc3cc(C)c(Br)c(C)n23)cc1 | 0.5
Cc1cc(C)n2c(NC3CCCCC3)c(-c3cccnc3)nc2n1 | -0.1
CCN(CC)CCNS(=O)(=O)c1ccc2[nH]cc(C(=O)O)c(=O)c2c1 | 0.3
Cc1cc2oc(=O)cc(CN(C)Cc3ccccc3)c2cc1C | 1.6
CC(=O)c1ccc(OCCCC(=O)N2CCN(S(=O)(=O)c3cccs3)CC2)cc1 | -1.1
CCCCCCNC(=O)CCNC(=O)c1cc(OC)c(OC)c(OC)c1 | -0.6
Cn1c(=S)[nH]c(=O)c2ncc(=O)[nH]c21 | 2.1
